Bioassay records from PubChem BioAssay.
PKM2 inh = PKM2 (human) enzyme inhibition | P14618 | purified PKM2, ATP generation, Kinase-Glo luminescence | Potency, µM (highest dose often 57.5 µM), inactives show at the highest dose activity change, negative = inhibition, hits mostly inhibitors | 260,000 compounds, 0.058% hits | AID 1634; also: potency is read from the fitted curve at half-maximal effect; nearly all actives have a fitted effect of over 60% in size
Target sequence (P14618 whole entry, looked up): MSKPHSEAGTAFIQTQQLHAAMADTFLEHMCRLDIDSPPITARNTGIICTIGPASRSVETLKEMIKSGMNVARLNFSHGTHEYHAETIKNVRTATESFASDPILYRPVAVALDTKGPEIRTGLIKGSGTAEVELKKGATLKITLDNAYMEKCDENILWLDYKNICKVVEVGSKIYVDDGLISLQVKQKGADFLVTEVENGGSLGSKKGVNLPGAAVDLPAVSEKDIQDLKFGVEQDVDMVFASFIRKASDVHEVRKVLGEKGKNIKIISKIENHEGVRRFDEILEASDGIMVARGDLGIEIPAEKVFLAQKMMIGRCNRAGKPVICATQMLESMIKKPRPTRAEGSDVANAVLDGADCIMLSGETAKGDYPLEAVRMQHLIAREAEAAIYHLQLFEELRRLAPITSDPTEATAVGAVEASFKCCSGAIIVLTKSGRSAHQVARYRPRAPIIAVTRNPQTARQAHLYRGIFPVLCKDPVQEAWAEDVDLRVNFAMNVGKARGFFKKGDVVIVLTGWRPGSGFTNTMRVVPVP
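Coupled luciferase luminescence (Kinase-Glo) detects ATP generated from 0.1 mM ADP and 0.5 mM PEP in imidazole buffer pH 7.2 with KCl, MgCl2; 1 h at room temperature. Enzyme at intermediate activity; normalized to uninhibited and no-enzyme controls.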
PKM2 inh CRC = PKM2 (human) inhibition, concentration-response confirmation. purified hPK-M2, Kinase-Glo ATP luminescence, 1 h. AID 2263. Potency, µM (doses to about 57.5 µM), inactives show at the top dose activity change, negative = inhibition, most hits filed as inhibitors. 55 compounds, 50% hits. shares compounds with PKM2 inh
PKM2 FLuc cs = blocks firefly luciferase, flagging PKM2 inhibitor artifacts; Potency, µM (highest dose often 57.5 µM), for inactives: at the top dose activity, negative = inhibition, usual class: inhibitors; shares compounds with PKM2 inh; 55 compounds, 30% hits; Kinase-Glo firefly luciferase, luminescence, 8 min
PKM2 inh LDH = blocks human pyruvate kinase M2 in LDH-coupled assay; shares compounds with PKM2 inh; purified hPK-M2, LDH-coupled NADH fluorescence kinetic; Potency, µM (top dose mostly 57.5 µM), for the others: at the top dose activity change, negative = inhibition, hits mostly inhibitors; 55 tested, under 10 active; AID 2267
* hit, by the source's call; ? = inconclusive; / = no result shown. Only a selection was taken, and hits are over-represented in it overall. Calls follow the shape of the dose curve; as a rule, active = well fitted curve in the direction sought with a large enough effect; inconclusive = small, poorly fitted or top-dose-only effect, or another doubt; inactive = no such curve, though single readings can be large; an effect the other way counts as inactive or inconclusive.

SMILES | PKM2 inh | others
Cn1c(=O)c2c(nc(Br)n2C/C=N/NC(N)=S)n(C)c1=O | 87%
Cc1ccc2nc(-c3ccc(C)o3)c(Nc3ccc(Cl)cc3)n2c1 | / | PKM2 inh CRC=21%;PKM2 FLuc cs=-1%;PKM2 inh LDH=?
CCOc1cc(S(=O)(=O)n2nc(C)cc2C)ccc1Br | 74%
COC(=O)CCCCCCCC(=O)Nc1nnc(C(F)(F)F)s1 | 32%
Cc1ccc(-c2nc3ccccc3[nH]2)cc1NC(=O)/C=C/c1ccco1 | 50%
Cc1ccc(/C=N/N2CCN(C3c4ccccc4-c4ccccc43)CC2)o1 | 50%
O=C(C1CCC1)N1CCc2cc(S(=O)(=O)Nc3ccc4c(c3)OCO4)ccc21 | 92%
Cc1ccc(-c2cc(-c3ccc(Cl)cc3)c(C#N)c(N)n2)o1 | 58%
CS(=O)(=O)N(CC(=O)N/N=C/c1cc2c(cc1Br)OCO2)c1ccccc1Br | 42%
Cc1ccc(-c2csc(Nc3ccc(S(N)(=O)=O)cc3)n2)o1 | 89%
O=S(=O)(c1ccc(F)cc1)N1CCN(Cc2ccccn2)CC1 | 32%
Cc1ccccc1Nc1c(-c2ccccc2)nc2cccc(C)n12 | / | PKM2 inh CRC=4%;PKM2 FLuc cs=-2%;PKM2 inh LDH=?
COc1cccc(CC2(CO)CCCN(Cc3cn[nH]c3C3CCCCC3)C2)c1 (stereo not drawn) | 45%
COc1ccc(-c2nc(NC(=O)c3[nH]c(C)c(C(C)=O)c3C)sc2C)cc1 | 79%
CNC(=O)c1cc2ncc(C(F)(F)F)cc2s1 | 42%
COc1ccc(-c2nc3cccc(C)n3c2Nc2ccc(C)cc2)cc1 | / | PKM2 inh CRC=6%;PKM2 FLuc cs=-3%;PKM2 inh LDH=?
Cc1ccc2nc(-c3ccco3)c(Nc3ccccc3)n2c1 | / | PKM2 inh CRC=-1%;PKM2 FLuc cs=-1%;PKM2 inh LDH=?
COc1cccc(NC(=O)CCN2C(=O)c3ccc([N+](=O)[O-])cc3C2=O)c1 | 54%
Cc1ccc(-c2nc3c(c(=O)[nH]c(=O)n3Cc3ccccc3)n2C)o1 | 48%
Cc1n[nH]c(=O)nc1NCc1ccco1 | 33%
COC(=O)c1ccc(C(NC(=O)OCc2ccccc2)/C(I)=C/[C@@H](C)C(=O)NCc2ccc(C)o2)cc1 (stereo partly drawn) | 60%
Cc1ccn2c(NCc3ccco3)c(-c3ccccc3)nc2c1 | / | PKM2 inh CRC=-10%;PKM2 FLuc cs=1%;PKM2 inh LDH=?
COC(=O)c1ccc(COc2ccccc2/C=C/C(=O)c2ccc(OCC(=O)O)cc2)cc1 | 36%
O=C1C=CC(=O)N1CCCCCCN1C(=O)C=CC1=O | 10µM* | PKM2 inh CRC=6.5µM*;PKM2 FLuc cs=-1%;PKM2 inh LDH=-28%
O=C(NC1CC1)C1=C[C@@H](c2csc3ccccc23)C[C@@H](OCc2ccc(CO)cc2)O1 | 60%
SMILES | PKM2 inh | others
Cc1ccc(-c2nc3ccccn3c2Nc2ccccc2C)o1 | / | PKM2 inh CRC=10%;PKM2 FLuc cs=2%;PKM2 inh LDH=4.6µM*
Cc1ccc2nc(-c3ccc(C)o3)c(Nc3ccccc3)n2c1 | / | PKM2 inh CRC=7%;PKM2 FLuc cs=1%;PKM2 inh LDH=?
O=C(NNC(=O)c1cc2cc(Br)ccc2oc1=O)c1ccc(O)cc1O | 54%
N#C/C(=C/Nc1ccccc1C(=O)O)C(N)=O | -8%
Cc1ccc(-c2nc(CN(Cc3cnn(C)c3)C(C)C)c(C)o2)o1 | 41%
O=C(CCc1nnc(CCc2ccccc2)o1)N1CCCC1c1nccs1 (stereo not drawn) | 97%
Cc1ccc(-n2[nH]c(C)c(/C=N/c3ccccn3)c2=O)cc1 | 11µM* | PKM2 inh CRC=?;PKM2 FLuc cs=?;PKM2 inh LDH=-11%
Cc1ccc(-c2cc(C(=O)Nc3ccccc3C)c3ccccc3n2)o1 | 43%
Cc1nc([N+](=O)[O-])c(Sc2nc3ccc([N+](=O)[O-])cc3[nH]2)n1Cc1ccccc1 | 60%
COC(=O)C1=C(C(=O)OC)C(c2ccccc2O)c2sc(=O)[nH]c2S1 (stereo not drawn) | 58%
COc1cc(/C=N\Nc2nc(-c3ccc(C)cc3)c(NC(C)=O)s2)ccc1O | 72%
COc1ccc(-c2nc3ccccn3c2Nc2ccccc2C)cc1 | / | PKM2 inh CRC=?;PKM2 FLuc cs=0%;PKM2 inh LDH=-28%
Cc1noc(C)c1COC(=O)c1ccc(S(=O)(=O)NCc2ccco2)cc1 | 30%
O=C(O)CSc1cc(C(=O)c2ccccc2O)cn2c(=O)c3c4c(sc3nc12)CCCC4 | 36%
O=C(CSc1nc2ccc(Cl)cc2[nH]1)N1CCN(C(=O)c2ccco2)CC1 | 36%
Cc1ccc(-c2nc3ncccn3c2Nc2ccccc2C)o1 | 69%
Fc1ccccc1-c1ccc(-c2nc3ccc(Cl)cn3c2Nc2ccc(Cl)cc2)o1 | / | PKM2 inh CRC=14%;PKM2 FLuc cs=5%;PKM2 inh LDH=2%
CCOC(=O)c1c(N2C(=O)CC(Sc3ccccc3C(=O)O)C2=O)sc2c1CCCC2 (stereo not drawn) | 61%
O=C1CN(S(=O)(=O)c2ccc(Cl)cc2C(F)(F)F)CCN1 | 35%
CC1S/C(=N/N=C/c2ccco2)N(Cc2ccccc2)C1=O (stereo not drawn) | 93%
